Screening results deposited in PubChem BioAssay by Center for Chemical Genomics, University of Michigan.
Dicer inh: human Dicer pre-microRNA cleavage inhibition; Q9UPY3; cat-ELCCA pre-miR-21 Dicer processing, chemiluminescence; stronger effect = higher value; z-score at 25 µM; actives 6% (n = 47,000); in the data active means z-score above about 3, passing the limit was not always enough;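 further: plate controls were vehicle for no effect and no enzyme for full effect; higher signal means more uncleaved substrate so more Dicer inhibition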
* hit, by the source's call. The full list was thinned out, with hits kept by preference.

Results for O=S(=O)(c1ccc(Cl)cc1)N1c2ccccc2OC1c1ccc(Cl)c(Cl)c1 (stereo not drawn) ?
Dicer inh: -0.04

What do the screens show for `O=C(O)c1ccc2nc(-c3ccc(O)cc3)sc2c1`?
Dicer inh: 4.5*

How did CCOC(=O)c1sc(S(C)=O)c2c1CC(c1ccccc1)CC2=O (stereo not drawn) do in these assays?
Dicer inh: 1.6

What do the screens show for `CCOC(=O)/C(C#N)=C/c1ccc(-c2ccccc2)cc1`?
Dicer inh: 1.2

What do the screens show for `Cc1oc(-c2ccc(Cl)cc2)cc1C(=O)Nc1cc(-c2cccs2)nn1-c1ccc(F)cc1`?
Dicer inh: -1.1

How did CN(C)S(=O)(=O)N(CC(=O)Nc1ccc(F)c(F)c1)c1ccccc1 do in these assays?
Dicer inh: 4.3*

How did CC(Nc1ncnc2ccccc12)C(=O)O (stereo not drawn) do in these assays?
Dicer inh: 3.3*

How did CC1Oc2ccc(C(=O)c3cc4ccccc4o3)cc2N(C)C1=O (stereo not drawn) do in these assays?
Dicer inh: -0.34

How did O=[N+]([O-])c1ccc(S(=O)(=O)c2ccc(Cl)cc2)c(Cl)c1 do in these assays?
Dicer inh: -1.3

Results for COc1ccc(S(=O)(=O)NCc2ccc3c(c2)OCO3)cc1 ?
Dicer inh: 1.2

What do the screens show for `Cc1c(Cc2ccc(Cl)c(Cl)c2)c(=O)oc2cc(O)ccc12`?
Dicer inh: 2.5

What do the screens show for `O=S(=O)(c1ccc(NC(=S)N/N=C/c2ccccc2)cc1)N1CCCCC1`?
Dicer inh: 2.3

What do the screens show for `O=C(C1Cc2ccccc2C1)N1CCOCC1`?
Dicer inh: 7.3*

What do the screens show for `CC1=CC(C)(C)N(C(=O)CSc2nncn2C)c2ccccc21`?
Dicer inh: 0.89

Results for Fc1ccc(CSc2nnnn2-c2cccc(Cl)c2)cc1 ?
Dicer inh: 0.46

What do the screens show for `O=S1(=O)CC2SC(=S)N(c3cccc(O)c3)C2C1` (stereo not drawn)?
Dicer inh: 0.2

Results for COC(=O)C1=NOC2C(=O)N(c3ccc(OC)cc3)C(=O)C12 (stereo not drawn) ?
Dicer inh: 1

How did Cc1cc(C)c2ccc(C3C(=O)c4ccc(O)cc4C3=O)nc2c1 (stereo not drawn) do in these assays?
Dicer inh: 3.1*

How did CCOC(=O)C1C2C=CC3(CN(c4ccccc4C)C(=O)C13)O2 (stereo not drawn) do in these assays?
Dicer inh: 0.36

Results for CC(=O)/C(N=Nc1ccc2c(c1)OCO2)=C(\C)O ?
Dicer inh: 1.3

Results for Cc1nc2sc3c(NC4CCCCC4)ncnc3c2c2c1COC(C)(C)C2 ?
Dicer inh: -0.27

How did O=C1c2ccccc2S(=O)(=O)N1CCCCCN1C(=O)c2ccccc2S1(=O)=O do in these assays?
Dicer inh: 0.09

How did COC(=O)C1=C(N)Oc2ccccc2C1C(C#N)C#N (stereo not drawn) do in these assays?
Dicer inh: -0.77

How did Cc1ccc(S(=O)(=O)Nc2nc3n(n2)C(c2ccccc2)C=C(c2ccccc2)N3)cc1 (stereo not drawn) do in these assays?
Dicer inh: -0.53

How did Cc1ccc(S(=O)(=O)N2CCN(S(=O)(=O)c3ccccc3)C2c2ccc(N(C)C)cc2)cc1 (stereo not drawn) do in these assays?
Dicer inh: 2.1

What do the screens show for `NS(=O)(=O)c1ccc(Nc2nc(-c3cccnc3)cs2)cc1`?
Dicer inh: 1.4

Results for O=C(Oc1ccc(Cl)cc1Cl)c1cc(-c2ccccc2)c(C(F)(F)F)s1 ?
Dicer inh: 1.9

How did COc1ccccc1-c1coc2c(CN(C)C3CCCCC3)c(O)ccc2c1=O do in these assays?
Dicer inh: 1.9

What do the screens show for `Cc1nc(-c2ccc(Oc3ncc(C(F)(F)F)cc3Cl)cc2)no1`?
Dicer inh: -0.42

What do the screens show for `CC(C)N1C(=O)C(O)(CC(=O)c2ccco2)c2ccccc21` (stereo not drawn)?
Dicer inh: 6.9*

Results for O=S(=O)(Cc1c(Cl)cccc1Cl)c1cccs1 ?
Dicer inh: -2.2

How did CC(C)(C)OC(=O)/C(C#N)=C/c1ccc([N+](=O)[O-])cc1 do in these assays?
Dicer inh: 8.3

Results for O=C(O)COCC(=O)Nc1ccc(N2CCOCC2)nc1N1CCOCC1 ?
Dicer inh: -0.99

Results for Cc1ccc(CNCc2ccc3c(c2)OCO3)s1 ?
Dicer inh: -0.56

How did COC(=O)C1=C(C)NC2=C(C(=O)CCC2)C1c1cccc(Br)c1 (stereo not drawn) do in these assays?
Dicer inh: -0.4

Results for CSc1ccc(-c2ncnn2-c2cccc(Cl)c2C)cc1 ?
Dicer inh: 1.6

How did CS(=O)(=O)c1sc(NC(=O)Nc2ccc(Cl)cc2)c2c1C=CCC2 do in these assays?
Dicer inh: 3.3*

What do the screens show for `Cc1cc(C)nc(Nc2nc(-c3ccc(O)c(O)c3)cs2)n1`?
Dicer inh: 8.6*

How did CCOC(=O)C(=CNc1ccc(C(=O)OC)o1)C(=O)OCC do in these assays?
Dicer inh: 0.79

Results for C=CCn1c(SCc2nnc(SCC(C)=O)n2-c2ccccc2)nnc1-c1ccccc1 ?
Dicer inh: -0.07

Results for CCCCN1C(=O)C2(/C(=C(/O)c3ccc(OC)cc3)C(=O)C(=O)N2CCOC)c2ccccc21 (stereo not drawn) ?
Dicer inh: 3.7*

Results for O=C(O)c1cccc(Sc2cccc(C(=O)O)c2)c1 ?
Dicer inh: -0.44

Results for CC(CN(C)C)CN1c2ccccc2Sc2ccccc21 (stereo not drawn) ?
Dicer inh: 0.42

Results for CCN(CC)c1nc2ccccc2c(=O)s1 ?
Dicer inh: 3.7*

How did CCOC(=O)C(NC(C)=O)(Nc1ccc(C)cc1C)C(F)(F)F (stereo not drawn) do in these assays?
Dicer inh: -0.79

How did CC(C)(C)OC(=O)N1CCC(O)CC1 do in these assays?
Dicer inh: -1.1

Results for O=S(=O)(c1ccc(Cl)c(Cl)c1)N1CCSCC1 ?
Dicer inh: 1.5

What do the screens show for `CCCC(=O)N(c1ccc2oc(=O)sc2c1)S(=O)(=O)c1cc(OC)ccc1OC`?
Dicer inh: 2.6

Results for CCOc1ccc2c(c1)CN(Cc1ccc(Cl)cc1)CO2 ?
Dicer inh: 1.1

How did Cc1cc(NC(=O)NC(=O)c2ccc(C(C)(C)C)s2)no1 do in these assays?
Dicer inh: 1.4

Results for Cn1c2c(c(=O)n(C)c1=O)CN(CCc1ccccc1)CN2 ?
Dicer inh: -3.7

How did O=C(NCc1ccncc1)c1cc2n(n1)C(C(F)(F)F)CC(c1ccco1)N2 (stereo not drawn) do in these assays?
Dicer inh: 0.35

How did Cc1ccc(C)c(S(=O)(=O)N(C(=O)c2cccnc2)c2ccc3oc(=O)sc3c2)c1 do in these assays?
Dicer inh: 13

Results for O=C(NCC1CCCO1)c1nn2c(C(F)(F)F)c3c(nc2c1Cl)-c1ccccc1CC3 (stereo not drawn) ?
Dicer inh: 2.9

How did Cc1ccc(S(=O)(=O)NN=C2CC3(C)CC(=NNS(=O)(=O)c4ccc(C)cc4)CC3(C)C2)cc1 (stereo not drawn) do in these assays?
Dicer inh: -2.4

Results for CCCCOC(=O)Nc1nc2ccc(C)cc2s1 ?
Dicer inh: 2.3

What do the screens show for `CN(C)N1C(=O)c2cccc3c(Br)ccc(c23)C1=O`?
Dicer inh: -0.08

What do the screens show for `Cc1ccc(N2C(=O)C3CCC(C)CC3C2=O)cc1` (stereo not drawn)?
Dicer inh: 0.19

What do the screens show for `O=C(C1=NOC2(C(=O)c3ccccc3C2=O)C1c1ccccc1)c1ccccc1` (stereo not drawn)?
Dicer inh: 3.9*

What do the screens show for `O=C(CC1SC(=Nc2ccc(C3CCCCC3)cc2)NC1=O)Nc1ccc(OC(F)(F)F)cc1` (stereo not drawn)?
Dicer inh: -2.3

What do the screens show for `Cc1ccc(OCCSc2nc3ccccc3n2CCO)cc1`?
Dicer inh: -0.89

How did O=S(=O)(Cc1cccc(Cl)c1)c1cccs1 do in these assays?
Dicer inh: -0.67

What do the screens show for `COc1ccc(Br)c(C(=O)/C(C#N)=C/c2ccc(N(C)C)cc2)c1`?
Dicer inh: 6.2*
